CYP2C19 activ: cytochrome P450 2C19 (human) activation | P33261 | recombinant CYP2C19, luciferin-H EGE luminescence; stronger effect = higher value; 0 = fully inhibited enzyme, 1 = untreated enzyme | activation factor at 5 µM | 96,000 tested, under 10 active;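 active means activation factor of at least 2 at 5 µM in the primary screen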
CYP2C19 inhib: blocks human cytochrome P450 2C19; CYP2C19 Supersomes, luciferin-H EGE luminescence, 30 min; inhibition, % at 5 µM; 96,000 tested, 21% active;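 active means CYP2C19 inhibition above a set limit at 5 µM in the primary screen, cut at about 50% in these data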
sEH activator: increases human soluble epoxide hydrolase activity. activation, % at 2 µM. P34913. purified human sEH enzymatic activity, activator screen. 91,000 tested, 0.04% active; in the data active means activation above about 37%
Target sequence (P34913 whole entry, looked up): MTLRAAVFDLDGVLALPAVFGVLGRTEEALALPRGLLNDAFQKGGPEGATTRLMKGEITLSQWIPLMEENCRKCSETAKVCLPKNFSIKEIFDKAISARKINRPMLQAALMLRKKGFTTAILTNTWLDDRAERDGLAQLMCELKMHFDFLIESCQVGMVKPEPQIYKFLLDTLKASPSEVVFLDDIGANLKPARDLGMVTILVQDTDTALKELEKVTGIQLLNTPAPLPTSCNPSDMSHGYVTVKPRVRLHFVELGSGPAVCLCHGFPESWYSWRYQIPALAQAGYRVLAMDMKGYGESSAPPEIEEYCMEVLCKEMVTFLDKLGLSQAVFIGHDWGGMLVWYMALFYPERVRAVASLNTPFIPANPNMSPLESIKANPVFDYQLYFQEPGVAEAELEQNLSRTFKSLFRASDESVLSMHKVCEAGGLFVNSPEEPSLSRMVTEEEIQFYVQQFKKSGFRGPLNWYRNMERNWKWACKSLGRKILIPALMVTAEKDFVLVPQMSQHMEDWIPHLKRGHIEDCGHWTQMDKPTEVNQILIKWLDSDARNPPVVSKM
sEH inh: soluble epoxide hydrolase (human) inhibition; P34913; recombinant human sEH enzymatic activity assay; inhibition, % at 2 µM; 91,000 tested, 0.34% active; AID 707; in the data active means inhibition above about 80%
CYP2C9 inhib: blocks human cytochrome P450 2C9; P11712; CYP2C9 Supersomes, luciferin-H conversion, luminescence; inhibition, % at 5 µM; 96,000 tested, 20% active;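 active means blocking of liver enzyme CYP2C9 beyond about 50% at 5 µM, limit read from the data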
CYP2C9 act: activators of human CYP2C9. 96,000 tested, 1.4% active. activation factor at 5 µM. P11712. recombinant CYP2C9, luciferin-H conversion, luminescence; stronger effect = higher value; factor 1 = untreated enzyme, 0 = blocked;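 active means activation factor of 2 or more for CYP2C9 at a 5 µM dose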
Hits are given with their value; - = inactive; . = no result given. This is a sample that favours compounds with a hit; in the whole collection about 27% have one here.

SMILES	CYP2C19 activ	CYP2C19 inhib	sEH activator	sEH inh	CYP2C9 inhib	CYP2C9 act
COc1cc2cc(CN(CCO)S(=O)(=O)c3ccccc3Cl)c(=O)[nH]c2cc1OC	-	-	.	.	55.3	-
CS(=O)(=O)N(CC(=O)NCc1ccncc1)c1ccc(Cl)c(Cl)c1	-	100	-	-	99	-
CCNc1nc(N2CCCCC2)nc(-n2nnc(C(=O)OCC)c2C)n1	-	-	-	-	-	-
CCOc1ccccc1C1CC(=O)NC(SCC(=O)Nc2nccs2)=C1C#N (stereo unspecified)	-	60.1	-	-	67.0	-
CC1=C(C(=O)OC(C)C)C(C)NC(=O)N1 (stereo unspecified)	-	-	-	-	-	-
O=C(N/N=C/c1cn(-c2ccccc2)nc1-c1ccccc1)c1ccco1	-	-	.	.	-	-
CC1CCCC(C)N1CC(O)COCC1COc2ccccc2O1 (stereo unspecified)	-	-	-	-	-	-
COc1ccc(OC)c(N(CC(=O)N2CCCCC2)S(=O)(=O)c2ccc(OC)c(OC)c2)c1	.	.	-	-	.	.
O=C(Nc1cccc(S(=O)(=O)N2CCOCC2)c1)c1ccco1	-	75	-	-	-	-
O=[N+]([O-])c1ccc(-n2nncc2-c2ccc(Cl)cc2)cc1	-	90.1	-	-	53.5	-
CCN(Cc1nc2ccccc2c(=O)[nH]1)Cc1nc2cc(OC)c(OC)cc2c(=O)[nH]1	-	-	-	-	-	-
Cn1cc(S(=O)(=O)Nc2ccc(Br)cc2F)c(=O)n(C)c1=O	-	-	-	-	63	-
O=C(OCCN1C(=O)c2ccccc2C1=O)c1cc(=O)[nH]c2ccccc12	-	-	-	-	-	-
CCOc1ccccc1-n1nnnc1SCC(=O)NC(=O)NCc1ccco1	-	79	.	.	-	-
O=S(=O)(/N=C(\Nc1ccc(F)cc1)C(F)(F)F)c1ccccc1	-	-	-	-	56	-
CC1=CCC2C(=O)N(Cc3ccccc3)C(=O)C2C1 (stereo unspecified)	-	-	-	-	-	-
CCOC(=O)c1ccccc1NC(=O)COC(=O)c1ccc(C)c(S(=O)(=O)N2CCOCC2)c1	-	-	.	.	61	-
Cc1cc(C)n(Cc2ccc(NC(=O)c3nn(C)cc3[N+](=O)[O-])cc2)n1	-	-	-	-	-	-
COc1ccc(-n2c(Cc3cccn3C)nnc2SCC(=O)Nc2cccc(Cl)c2)cc1	-	-	-	-	85.4	-
Cn1c(=O)c(C(=O)CSc2nnc(Nc3ccccc3)s2)c(N)n(Cc2ccccc2)c1=O	-	-	-	-	72	-
CC(C)C(=O)NC(c1ccc([N+](=O)[O-])cc1)c1c(O)ccc2ccccc12 (stereo unspecified)	-	-	-	-	-	-
CCc1nnc(SCCSc2nnc(CC)n2N)n1N	-	-	-	-	-	-
CC1Oc2ccccc2N(CC(=O)N2CCc3ccccc32)C1=O (stereo unspecified)	-	52	-	-	56	-
COc1ccc(N(C(=O)Cn2nnc(-c3ccc(Cl)cc3)n2)C(C(=O)NCC2CCCO2)c2ccc(C)cc2)cc1 (stereo unspecified)	-	-	-	-	-	-
COc1ccc(Nc2nc(C)nc3c2nnn3Cc2ccccc2)cc1OC	.	.	-	-	.	.
SMILES	CYP2C19 activ	CYP2C19 inhib	sEH activator	sEH inh	CYP2C9 inhib	CYP2C9 act
CCOC(=O)N1CCN(C(=O)c2ccc3c(=O)n(CCC4=CCCCC4)c(=O)[nH]c3c2)CC1	-	-	-	-	-	-
Cc1ccc(-c2csc(NC(=O)c3ccno3)n2)cc1	-	-	-	-	70.1	-
O=C(NCC(c1cccnc1)N1CCN(c2ccc(F)cc2)CC1)c1cccc(Cl)c1 (stereo unspecified)	-	-	-	-	52	-
CCOC(=O)c1cc(S(=O)(=O)N2CCN(C(=O)OCC)CC2)cn1C	-	-	-	-	-	-
Nc1nc(CN2CCN(c3ccccc3)CC2)nc(N2CCCc3ccccc32)n1	-	62	-	-	60	-
CC(C)c1nccn1S(=O)(=O)c1cc(Cl)ccc1Cl	-	-	-	-	-	-
C/C(=N\NC(=O)c1[nH]c2c([N+](=O)[O-])cc(C)cc2c1-c1ccccc1)c1cccnc1	-	62.3	-	-	-	-
CCOC(=O)C(CC)Sc1nc(N)c(NC(=O)c2ccc(OC)c(OC)c2)c(=O)[nH]1 (stereo unspecified)	-	-	-	-	-	-
Cc1c(NS(C)(=O)=O)c(=O)n(-c2ccccc2)n1C	-	-	.	.	-	-
